Assay outcomes: PubChem BioAssay, National Center for Advancing Translational Sciences (NCATS)
Shown are actives, neighbours in structure and some others; about 19% of the full set was active somewhere.
HT1080NT lethal = kills 2HG-producing HT-1080-NT fibrosarcoma cells | HT-1080-NT fibrosarcoma viability, CellTiter-Glo ATP luminescence, 48 h | Potency, µM (doses to about 46.1 µM), hits mostly cytotoxic | actives 1.6% (n = 360,000);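 further: NT is the 2HG producing partner of a matched IDH1 knockdown line; nearly all actives have a fitted effect of over 55% in size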
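Viability of the 2HG-overproducing fibrosarcoma line after 48 hours of compound exposure at 37 degrees C was determined by luminescence with CellTiter-Glo, and concentration-effect curves were then fitted and categorized.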
IL-1B inflam inh = blocks inflammasome-driven IL-1 beta release; THP-1 LPS/ATP IL-1B secretion, AlphaLISA, 16 h; active compounds read low; activity change, % at 57.5 µM; actives 4.7% (n = 360,000); in the data active means activity change below about -50%; inconclusive means mostly about -30% to -49%
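Secreted IL-1B measured by AlphaLISA bead assay after 16 h compound exposure of THP-1 cells; compounds (final up to 57.5 uM) added 1 h before LPS (250 ng/mL) and ATP (1.25 mM) stimulation; lower signal means less secretion.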
DT40 TDP1 CPT = DT40-hTDP1 cell growth loss with CPT | chicken DT40 Tdp1-/-;hTDP1 cells + 20 nM CPT, ATP luminescence, 48 h | Potency, µM (highest dose often 46.2 µM), actives largely listed as inhibitors | actives 12% (n = 420,000) | AID 686979; further: nearly all actives have a fitted effect of over 55% in size
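Chicken DT40 Tdp1-/- cells stably complemented with human TDP1 were seeded at 400 cells/well in medium containing 20 nM camptothecin, exposed to pin-transferred compounds, and grown at 37 °C for at least 48 hr. Viability was read as ATP luminescence.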
TDP1 cell noCPT = qHTS for Inhibitors of human tyrosyl-DNA phosphodiesterase 1 (TDP1): qHTS in cells in absence of CPT | DT40 Tdp1-/- hTDP1 cells, no CPT, ATP luminescence, 48 h | actives 15% (n = 420,000) | Potency, µM (doses to about 46.2 µM), hits mostly inhibitors | AID 686978, 2013; further: nearly all actives have a fitted effect of over 55% in size
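Luminescent ATP content (CellTiter-Glo) served as the growth readout. Knockout chicken DT40 cells expressing human TDP1 were exposed to compounds without camptothecin for a minimum 48 hr at 37 °C.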
HT1080 IDH1KD tx = kills HT-1080 cells with IDH1 knockdown; HT-1080 IDH1 knockdown viability, ATP luminescence, 48 h; Potency, µM (series often up to 46.1 µM), hits mostly cytotoxic; actives 2% (n = 360,000); AID 686971
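Viability of IDH1-knockdown HT-1080 fibrosarcoma cells was assessed by CellTiter-Glo after 48 h at 37 °C with titrated compound; concentration-effect curves were classified by fit quality and response size.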
Hits are given with their value; – = inactive; ? = inconclusive; · = no result given; [ ] = remark or other dose. Unless noted, the call rests on the fitted dose curve; in most records, active means well fitted curve in the direction sought with a large enough effect; inconclusive means small, poorly fitted or top-dose-only effect, or another doubt; inactive means no such curve, though single readings can be large; an effect the other way counts as inactive or inconclusive.

SMILES | HT1080NT lethal | IL-1B inflam inh | DT40 TDP1 CPT | TDP1 cell noCPT | HT1080 IDH1KD tx
O=C1Nc2cc(C(=O)NCCCN3CCOCC3)ccc2S/C1=C/c1cccc(Cl)c1 | – | – | ? | ? | –
COc1ccccc1NC(=O)CN1C(=O)C(c2ccc(F)cc2)=NC1(C)C | · | · | – | – | ·
CCC(C(=O)NCCc1ccc(OC)c(OC)c1)n1nc(C)c2sc3ccccc3c2c1=O (stereo not drawn) | · | · | 9.2µM | 8.2µM | ·
COc1cc(OC)cc(C(=O)Oc2c(CN3CCOCC3)cc(Cl)c3cccnc23)c1 | ? | – | ? | ? | –
COc1ccc(OC)c(NC(=O)c2cnn(-c3ccc(C)cc3)c2C2CCNCC2)c1 | · | · | 21µM | 26µM | ·
Cc1c(C(=O)N2CCCC2(C)C(=O)NCC(C)C)oc2ccccc12 (stereo not drawn) | – | – | – | – | ?
O=C(NC1CCCCC1)c1nc(C2CCNCC2)oc1-c1ccccc1 | ? | -66 | ? | ? | ?
CCN(CC(=O)Nc1c(F)cccc1F)C(=O)c1ccc2ncsc2c1 | – | – | – | – | –
COc1cccc(-c2cc(C(=O)N3CCN(C(c4ccccc4)c4ccccc4)CC3)no2)c1 | – | – | 20.6µM | 25.9µM | –
Cc1ccc(NC(=O)Nc2nc3ccc(S(C)(=O)=O)cc3s2)cc1 | – | – | – | – | –
Cc1ccc(S(=O)(=O)Nc2ccc3c(c2)n(C)c(=O)n3C)cc1 | – | – | 10.3µM | ? | –
O=C(CCC(=O)N(CC(=O)NC1CCCC1)c1cccc(F)c1)Nc1nccs1 | – | – | – | – | –
S=C(Nc1ccccc1)Nc1cc(Cl)ccc1Oc1ccccc1 | – | – | ? | – | ?
COc1ccc(/C=N/NC(=O)c2cc(-c3cccn3C)n[nH]2)cc1OC | – | ? | ? | 18.4µM | –
CCCCC(=O)Nc1ccc(C(=O)Nc2nc(CC(=O)OCC)cs2)cc1 | – | – | 22µM | ? | –
O=C1N=c2ccc([N+](=O)[O-])cc2=C1c1sc(=O)[nH]c1O | – | – | ? | ? | –
O=C(NCCCOC(=O)c1ccccc1)c1ccccc1 | – | – | – | – | –
Cc1cccc(CNC(=O)C(=O)Nc2ccccc2C)c1 | · | · | – | – | ·
COc1ccc(N2C(=O)c3ccccc3C(C)(C)C2=O)cc1 | – | – | – | – | –
COc1ccc(N(Cc2ccccc2)S(=O)(=O)c2cccc(C(=O)Nc3ncccc3C)c2)cc1 | – | – | ? | ? | –
COc1ccc(-c2cc(C(=O)Nc3ccc(C(N)=O)cc3)c3ccccc3n2)cc1 | ? | · | 8.2µM | 6.5µM | ?
CCN(C(=O)c1cn(C)c(=O)c2ccccc12)c1ccccc1F | – | – | – | – | –
CCN(CC)C(=O)c1sc2c(c1C)c(=O)n(CCc1ccccc1)c(=O)n2Cc1cc(C)ccc1C | · | · | – | – | ·
C=CCn1c(C)cc(C(=O)COc2ccc(N(C)S(=O)(=O)c3ccc(NC(C)=O)cc3)cc2)c1C | –[9.24 µM] | – | 9.2µM | 5.8µM | ?
OCCNc1ncnc2c1ncn2[C@H]1CN(Cc2ccc3c(c2)OCO3)C[C@@H](CO)O1 | – | – | – | – | –
SMILES | HT1080NT lethal | IL-1B inflam inh | DT40 TDP1 CPT | TDP1 cell noCPT | HT1080 IDH1KD tx
COc1ccc(OCC(=O)OCC(=O)NCC2CCCCC2)cc1 | – | – | – | – | –
Oc1ccc(C=NN=C2c3ccccc3-c3ccccc32)c(O)c1 | – | -58 | ? | 15µM | –
COc1ccc(CC(=O)N2N=C(c3ccncc3)CC2(O)C(F)(F)F)cc1 (stereo not drawn) | 15µM | – | 5.2µM | 4.6µM | 9.2µM
CCOC(=O)c1cc(-c2ccccc2)sc1NC(=O)C(C)Sc1nnc(C)s1 (stereo not drawn) | – | -77 | – | – | –
Cc1ccc(-n2ncc3c(N(CCO)Cc4ccccc4)ncnc32)cc1 | · | · | 12µM | 8.2µM | ·
Cc1ccc(-n2ncc3c2CCCC3NC(=O)CSc2ccccn2)cc1C (stereo not drawn) | – | – | ? | ? | –
O=C(Nc1ccc(Cl)c(-c2nc3ccccc3[nH]2)c1)c1ccc2c(c1)OCO2 | – | – | ? | 23µM | –
COc1cc(NC(=O)CNc2cccc(S(=O)(=O)N3CCOCC3)c2)cc(OC)c1 | – | – | ? | ? | –
C[C@@H]1CN([C@@H](C)CO)C(=O)c2cc(NC(=O)C3CCCCC3)ccc2O[C@@H](C)CCCCO[C@@H]1CN(C)C(=O)CCCN(C)C | – | – | – | – | –
COc1cc(OC)cc(-c2c(-c3ccc(F)cc3)c3cc(-c4ccc5[nH]ccc5c4)ccc3n2C)c1 | – | – | 29µM | ? | –
COC(=O)C(Cc1c[nH]c2ccccc12)NC(=O)c1ccc2nc[nH]c2c1 (stereo not drawn) | – | -68 | – | – | –
N/C(=N\OC(=O)CCCOc1ccccc1)c1cccc([N+](=O)[O-])c1 | – | – | – | – | –
Cc1cc(O)ccc1-c1cccc2nccn12 | – | – | – | – | –
O=S(=O)(c1cc(Cl)ccc1Cl)n1cccn1 | – | – | – | – | –
O=c1cc(O)c2sc(Nc3cccc(C(F)(F)F)c3)nc2[nH]1 | – | – | 12µM | 7.3µM | –
O=S(=O)(c1ccccc1)N1CCc2ccccc2C1 | – | – | – | – | –
O=C1CCC([N+](=O)[O-])C(c2cc3c(cc2Cl)OCO3)N1 (stereo not drawn) | – | – | – | – | –
O=S(CC(O)(c1ccccc1)c1ccccc1)CC(O)(c1ccccc1)c1ccccc1 | ? | – | 18µM | 18µM | ?
CC1(C)Cc2c(sc(NC(=O)c3ccc(C(=O)c4ccccc4)cc3)c2C(N)=O)C(C)(C)N1 | 10µM | -102 | ? | ? | 9.2µM
O=C1C2C3CC(C(Br)C3Br)C2C(=O)N1c1ccccn1 (stereo not drawn) | – | – | – | – | –
CCN(CC)CCn1c2c(c(SCC(=O)Nc3ccccc3Cl)nc1=O)CCC2 | – | -52.0 | – | – | –
CC(c1ccccc1)N1CCn2c(nc3cc(NC(=O)NC4CCCCC4)ccc32)C1 (stereo not drawn) | 16µM | – | 22µM | 22µM | ?
CC1=C(C(=O)OC2CCCCCC2)C(c2cccc(Cl)c2)CC(=O)N1 (stereo not drawn) | · | · | 18µM | 18µM | ·
COc1ccc(C)cc1N(CC(=O)NCCSCc1cccc(Cl)c1)S(C)(=O)=O | – | – | 16µM | ? | –
COc1cc(/C=N/NC(=O)c2cccc(S(=O)(=O)N3CCOCC3)c2)cc(OC)c1O | – | – | – | – | –
Cc1cc2nc(C3CCN(Cc4nnnn4Cc4cccs4)CC3)[nH]c2cc1C | ? | – | 3.5µM | 6.3µM | 1.3µM
O=C(CCN1C(=O)C2CCCCC2C1=O)Nc1nc(-c2ccc(F)c(F)c2)cs1 (stereo not drawn) | – | ? | ? | 18µM | –
O=C(Nc1nc(C2C3CC4CC(C3)CC2C4)cs1)c1cc2cc([N+](=O)[O-])ccc2oc1=O (stereo not drawn) | – | – | 12µM | 9.2µM | –
COc1ccc(OCCC(=O)OCC(=O)NCc2ccco2)cc1 | – | – | 21µM | ? | –
